This is a sample that favours compounds with a hit; in the whole collection about 8.8% have one here.
HT1080 IDH1KD tx: HT-1080 IDH1 knockdown cell toxicity (counter line); HT-1080 IDH1 knockdown viability, ATP luminescence, 48 h; Potency, µM (series often up to 46.1 µM), inactives show top-dose activity, negative = toxicity, most hits filed as cytotoxic; 2% of 360,000 active;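 also: potency is read from the fitted curve at half-maximal effect; 0% = DMSO wells and -100% = cell-free medium wells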
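Cytotoxicity counter-line: IDH1KD HT-1080, 48 h, CellTiter-Glo. Curves classed by r2, magnitude and activity.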
KB-V1 MDR tox: kills drug-selected multidrug resistant KB-V1 cells; KB-V1 MDR cells viability, CellTiter-Glo, 72 h; Potency, µM (titrated, usually from 46.1 µM), actives largely listed as cytotoxic; 3.4% of 400,000 active; AID 1347076; also: potency is read from the fitted curve at half-maximal effect; nearly all actives have a fitted effect of over 60% in size
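Cytotoxicity via CellTiter-Glo luminescence after 72 h compound exposure at 37 degrees C. Cells: drug-selected KB-V1 line, DMEM phenol-red free plus 10% FBS. Compounds tested at multiple concentrations; normalized data fitted to concentration-effect curves.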
IL1B secr inh: inflammasome signaling inhibition, IL-1 beta readout. THP-1 LPS/ATP IL-1B secretion, AlphaLISA, 16 h; hits give low values. 4.7% of 360,000 active. AID 743279. activity change, % at 57.5 µM; in the data active = activity change below about -50%; inconclusive = mostly about -30% to -49%
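THP-1 cells pretreated 1 hr with compounds (up to 57.5 uM final), then stimulated with LPS (250 ng/mL final) plus ATP (1.25 mM final); secreted IL-1B measured by AlphaLISA after 16 hr, decreased signal indicating inhibition.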
KB-3-1 cytotox: KB-3-1 parental cell cytotoxicity; Potency, µM (highest dose often 46.1 µM), most hits filed as cytotoxic; 1.4% of 400,000 active; KB-3-1 viability, CellTiter-Glo ATP luminescence, 72 h; also: potency is read from the fitted curve at half-maximal effect; nearly all actives have a fitted effect of over 60% in size
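Viability of parental KB-3-1 cells, measured by CellTiter-Glo luminescence, followed a 72 h incubation at 37 °C with pinned compounds in phenol-red-free DMEM containing 10% FBS.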
HT1080-NT tox: kills 2HG-producing HT-1080-NT fibrosarcoma cells; HT-1080-NT fibrosarcoma viability, CellTiter-Glo ATP luminescence, 48 h; Potency, µM (top dose mostly 46.1 µM), for inactives: at the top dose activity, negative = less viability, usual class: cytotoxic; 1.6% of 360,000 active;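 also: NT is the 2HG producing partner of a matched IDH1 knockdown line; potency is read from the fitted curve at half-maximal effect; 0% = DMSO-treated cells and -100% = media-only wells without cells; nearly all actives have a fitted effect of over 55% in size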
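Toxicity toward the 2HG-producing NT line was scored as %Activity, normalised to DMSO and no-cell wells, from CellTiter-Glo luminescence after 48 hours' treatment.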
* = called active by the depositor; i = inactive; ? = inconclusive; · = no result given. Unless noted, calls follow the shape of the dose curve; as a rule, active = well fitted curve in the direction sought with a large enough effect; inconclusive = small, poorly fitted or top-dose-only effect, or another doubt; inactive = no such curve, though single readings can be large; an effect the other way counts as inactive or inconclusive. Unless noted, % is scaled to controls: 0 for no effect and ±100 for the full control effect.

SMILES	HT1080 IDH1KD tx	KB-V1 MDR tox	IL1B secr inh	KB-3-1 cytotox	HT1080-NT tox
CCC1CO/C(=C(\C(Cl)=C(Cl)Cl)[N+](=O)[O-])N1Cc1ccc(Cl)nc1 (stereo not drawn)	13.3%	?	64.3	i	17.9%
Cc1cccc(C)c1-n1nnnc1C(c1cccc2ccccc12)N1CCC(n2c(=O)[nH]c3ccccc32)CC1 (stereo not drawn)	10.3%	?	-18.1	?	16.4%
CN1CCN(/N=C/c2c(O)n(Cc3ccc(F)cc3)c(=O)[nH]c2=O)CC1	8.3%	i	30.6	i	8.8%
CC12CC1(C)C(=O)N(c1cc(Cl)cc(Cl)c1)C2=O (stereo not drawn)	1.4%	i	-7.3	i	-1.8%
Cc1ccc2c(c1)C1CN(C)CCC1N2C(=O)c1cn(-c2ccccc2)nc1-c1ccccc1 (stereo not drawn)	20.6µM*	i	?	i	·
O=C1NC(=S)NC(=O)C1Cc1ccccc1O	4.4%	i	-14.0	i	-2.7%
O=C1NCN(c2ccccc2)C12CCN(C(c1cccc3ccccc13)c1nnnn1C1CCCC1)CC2 (stereo not drawn)	?	?	-62.0*	?	?
CNc1ccc2nc3ccccc3[n+](C)c2c1	14.6µM*	?	0.0	i	20.6µM*
C[n+]1c2ccccc2nc2ccc(NCCO)cc21	-19.8%	?	-9.7	?	-12.2%
O=C1CC(c2ccc(F)cc2)c2c(c3ccccc3oc2=O)O1 (stereo not drawn)	·	i	·	i	·
Cc1nc2cc(C(F)(F)F)ccc2n1C1CCN(Cc2nnnn2Cc2ccc3c(c2)OCO3)CC1	29.1µM*	18.4µM*	-71.2*	?	23.1µM*
CCN(CC)S(=O)(=O)c1cc(NC(=O)C(C)N2CC=C(c3ccccc3)CC2)ccc1C (stereo not drawn)	-16.5%	16.4µM*	-58.3*	20.6µM*	-1.4%
COC(=O)C1=C(c2ccc(OC)c(OC)c2)C[C@@H]2CC[C@H]1N2C(=O)N1CCCCC1	5.9%	i	19.7	i	12.5%
Cc1ccc(-c2nc(N(C)C3CCN(C)CC3)c3ccccc3n2)cc1	15.8µM*	20.6µM*	-89.7*	i	12.6µM*
Cc1ccc2c(c1)C1CN(C)CCC1N2C(=O)c1cccnc1Cl (stereo not drawn)	4.0%	i	40.4	i	1.6%
CCN(CC)c1ccc(N=Cc2c(O)n(CCc3ccc(OC)c(OC)c3)c(=O)[nH]c2=O)cc1	-7.0%	16.4µM*	?	?	1.2%
O=C(c1ccccc1)C(CN1CCCC1)c1ccccc1 (stereo not drawn)	13µM*	5.17µM*	-103.5*	5.17µM*	20.6µM*
O=C1NCN(c2ccccc2)C12CCN(C(c1cccc3ccccc13)c1nnnn1C1CCCCC1)CC2 (stereo not drawn)	1.3%	i	41.7	i	?
COC(=O)N1Cc2ccccc2-n2nncc2C1	16.5%	i	8.0	i	7.2%
CC(C)(C)c1ccc(OCC(=O)Nc2ccc(Cl)cc2C(=O)c2ccccc2)cc1	·	i	·	i	·
CN1CCC(N(C)c2ncnc3ccc(Br)cc23)CC1	-10.1%	i	-18.1	i	-11.1%
O=C(CN1CCCC1)c1ccccc1	·	i	·	i	·
O=C1NCN(c2ccccc2)C12CCN(C(c1cc3ccccc3o1)c1nnnn1C1CCCC1)CC2 (stereo not drawn)	?	?	-65.2*	?	?
O=C(C(=C1N(Cc2ccc(Cl)nc2)CCN1Cc1ccc(Cl)nc1)[N+](=O)[O-])C(Cl)Cl	-1.3%	i	-71.3*	i	-2.3%
Cc1ccc2c(c1)[C@@H]1CN(C)CC[C@@H]1N2C(=O)Nc1cccc(C(F)(F)F)c1	?	?	-24.9	i	12.6µM*
Cc1cc(N2CCNCC2)nc2ccccc12	-1.3%	i	-62.6*	i	?
COC(=O)C1=C(c2ccc(C(C)=O)cc2)C[C@@H]2CC[C@H]1N2C(=O)NCCOc1ccccc1Cl	4.9%	i	-0.4	i	6.7%
